Compound activity (PubChem)
The list is not random: actives were taken first. Their share in the collection is about 3%.
PPC-1+TRAIL kill: compounds killing PPC-1 cancer cells with TRAIL present (potentiator screen, no TRAIL-free arm); PPC-1 cells + TRAIL, ATPLite viability luminescence; cell killing (% activity), % at 4 µM or 5 µM; 220,000 compounds, 0.41% hits;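 active means cell killing above 50% in the first pass at 4 µM, then a duplicate retest at 5 µM averaging 50% or more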
TRAIL sens C8: caspase-8 TRAIL sensitization. inhibition (viability loss, TRAIL sensitization), % at 10 µM. AID 624354. NB7+C8 cells + TRAIL, ATPlite viability luminescence. 360,000 compounds, 1% hits;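 active means compounds causing at least 50% loss of cell viability in the single-dose screen, relative to plate controls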
SENP8 block-1: inhibitors of human SENP8 protease; 360,000 compounds, 0.64% hits; AID 602440; recombinant SENP8, Nedd8 substrate fluorescence; inhibition, % at 20 µM; in the data active means inhibition mostly above about 40%, no sharp cut-off; inactive means mostly below about 27%
Target sequence (Q96LD8 whole entry, looked up): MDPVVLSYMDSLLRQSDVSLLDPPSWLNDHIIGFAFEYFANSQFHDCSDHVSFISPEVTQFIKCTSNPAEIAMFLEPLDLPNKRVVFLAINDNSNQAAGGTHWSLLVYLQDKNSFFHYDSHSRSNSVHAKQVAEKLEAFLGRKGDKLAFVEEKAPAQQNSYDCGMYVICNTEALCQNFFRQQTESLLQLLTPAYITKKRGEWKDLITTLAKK
SENP8 block-2: SENP8 protease inhibition. AID 2540. inhibition, % at 10 µM. 330,000 compounds, 1.2% hits. purified SENP8, Z-RLRGG-aminoluciferin cleavage, luminescence; in the data active means inhibition above about 50%
SENP6 block: inhibitors of human SENP6 protease; inhibition, % at 10 µM; Recombinant SENP6 catalytic domain, aminoluciferin luminescence; 330,000 compounds, 1.8% hits; AID 2599;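 active means inhibition above about 50% at the single tested dose, limit read from the data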
Target sequence (Q9GZR1 628-1112 limits assumed): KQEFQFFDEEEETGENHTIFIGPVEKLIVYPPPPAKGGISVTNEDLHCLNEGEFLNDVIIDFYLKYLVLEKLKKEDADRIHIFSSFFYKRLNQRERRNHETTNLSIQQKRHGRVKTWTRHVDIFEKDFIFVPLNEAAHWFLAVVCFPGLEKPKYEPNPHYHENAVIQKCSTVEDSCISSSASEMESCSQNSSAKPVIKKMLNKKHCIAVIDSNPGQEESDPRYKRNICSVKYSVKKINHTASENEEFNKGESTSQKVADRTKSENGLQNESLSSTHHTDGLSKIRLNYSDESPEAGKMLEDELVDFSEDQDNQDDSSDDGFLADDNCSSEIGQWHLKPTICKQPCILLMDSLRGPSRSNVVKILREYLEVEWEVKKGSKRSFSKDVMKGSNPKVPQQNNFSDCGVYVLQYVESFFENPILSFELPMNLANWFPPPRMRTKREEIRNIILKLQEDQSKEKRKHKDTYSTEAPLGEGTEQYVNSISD
SENP7 block: SENP7 protease inhibition; recombinant SENP7, Z-RLRGG-aminoluciferin luminescence, 40 min; inhibition, % at 5 µM; 330,000 compounds, 1.5% hits; AID 434973;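 active means inhibition above about 50% at the single test dose, limit read from the data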
PPC1 cytotox: kills PPC-1 cells | cytotoxicity, % at 5 µM | 1,200 compounds, 50% hits | shares compounds with PPC-1+TRAIL kill | PPC-1 viability, ATPlite luminescence, overnight;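 active means reconfirmed compounds whose average cytotoxicity reaches 50% or more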
Large screens that a line does not name were inactive (follow-up assays come after a bar, where shown).

O=C(CSc1nnc(-c2ccc(O)cc2)o1)Nc1ccc2c(c1)OCCO2	PPC-1+TRAIL kill 65 | PPC1 cytotox 66
NS(=O)(=O)c1ccc(Nc2nc(-c3ccc(O)cc3O)cs2)cc1	none
O=C1c2ccccc2C(=O)C1c1ccc(O)cc1	none
Fc1ccc(-c2csc(NC3=NCCC3)n2)cc1	none
O=C(/C=C/c1ccccc1Cl)Nc1cccc(S(=O)(=O)NC2=NCCCCC2)c1	none
CCc1ccc(C(=O)NNc2ccc(F)cc2)cc1	none
S=c1[nH]ncn1/N=C/c1ccc(N2CCOCC2)cc1	PPC-1+TRAIL kill 62, TRAIL sens C8 51 | PPC1 cytotox 64
Cn1c2ccc(Cl)cc2c2nc3ccccc3nc21	none | PPC1 cytotox inactive
O=C(CN1CCN(c2cccc(Cl)c2)CC1)NC1CCCc2ccccc21 (configuration not stated)	none (no result: PPC-1+TRAIL kill)
Cc1ccc(/C=N/NC(=O)c2ccc3ccccc3c2)s1	none (no result: PPC-1+TRAIL kill)
COCCNC(=O)c1noc2c1CCc1cc(OC)ccc1-2	none
N#Cc1c(N(CCO)CCO)nc(N)c2c(N)nc3c(c12)CC(=O)N3Cc1cccs1	none
Brc1ccc(-c2nnc(-c3ccco3)o2)cc1	SENP8 block-2 66, SENP6 block 81, SENP7 block 60
O=C(COc1ccccc1Cl)OCC(=O)N1CCN(S(=O)(=O)c2ccccc2)CC1	none | PPC1 cytotox inactive
CC(=O)c1c(C)[nH]c(C(=O)Nc2nc(C)cs2)c1C	PPC-1+TRAIL kill 66.2, TRAIL sens C8 72.9 | PPC1 cytotox 65.2
CCOc1cc(/C=N/Nc2nc(C)cc(=O)[nH]2)ccc1O	none (no result: PPC-1+TRAIL kill)
CC(=O)CSc1nnc(-c2ccc3c(c2)OCO3)o1	none | PPC1 cytotox inactive
O=c1nc(/C=C/c2ccc(O)c(O)c2)oc2ccccc12	none (no result: SENP8 block-2, SENP6 block, SENP7 block)
CC(C)NC(=O)COC(=O)c1cc(F)c(F)cc1Cl	none | PPC1 cytotox inactive
O=c1[nH]c(/C=C/c2cccc([N+](=O)[O-])c2)c([N+](=O)[O-])c(=O)[nH]1	none (no result: PPC-1+TRAIL kill)
Cc1ccc(Cn2ccsc2=NC(=O)CCl)cc1	PPC-1+TRAIL kill 91, TRAIL sens C8 98 | PPC1 cytotox 91
Cc1cccc(NC(=O)CNC(=O)CSc2ncccn2)c1C	none (no result: PPC-1+TRAIL kill)
CC(C)(C)C(=O)Nc1cc2nn(-c3ccccc3)nc2cc1Cl	PPC-1+TRAIL kill 96, TRAIL sens C8 93 (no result: SENP8 block-2, SENP6 block, SENP7 block) | PPC1 cytotox 96
Cc1ccc(-c2cc(=O)c3cc(C)ccc3[nH]2)cc1	PPC-1+TRAIL kill 79, TRAIL sens C8 86 | PPC1 cytotox 80
Cc1ccc(C(=O)COC(=O)c2ccc(-c3cnc4ccccc4n3)cc2)cc1C	none
Fc1ccc(CO/N=C/C2=C(Cl)c3ccccc3CC2)cc1	none | PPC1 cytotox inactive
CN(c1ccccc1)S(=O)(=O)c1ccc(NC(=O)c2ccccc2)cc1	none
O=C(CSc1ccccc1)Nc1ccc(-c2nc3ccccc3[nH]2)cc1	none
Cc1ccc(CNc2nc(C)c(C(=O)N(C)C)s2)cc1	none (no result: PPC-1+TRAIL kill)
COc1ccc(N/C(=N\c2nc(C)cc(C)n2)NC(C)=O)cc1OC	none
COc1cccc(Nc2nc(-c3sc(NC(=O)CC(C)C)nc3C)cs2)c1	none
Cc1cc(C)c(S(=O)(=O)c2ccccc2)c(Cl)n1	none
COC(=O)c1ccc(Nc2nc(C)cc(=O)[nH]2)cc1	none | PPC1 cytotox inactive
CC(C)(C)c1ccc(-c2noc(CCC(=O)N3CCOCC3)n2)cc1	TRAIL sens C8 64.3 | PPC1 cytotox inactive
COc1ccc2c(c1)CCc1c(C(=O)NCc3ccco3)noc1-2	none | PPC1 cytotox inactive
NC(=O)c1ccc(NC(=O)c2ccc3c(c2)CCN3S(=O)(=O)c2ccccc2)cc1	none (no result: PPC-1+TRAIL kill)
O=C(O)c1ccc(NC2=Nc3cccc4cccc2c34)cc1	none (no result: SENP8 block-2, SENP6 block, SENP7 block)
COc1ccc2[nH]c(C(=O)NCc3ccccc3)c(C)c2c1	none (no result: PPC-1+TRAIL kill)
CCOc1cc(/C=N/Nc2nn3cnnc3c3ccccc23)ccc1O	PPC-1+TRAIL kill 56.1, TRAIL sens C8 73.5 | PPC1 cytotox 58.7
CCCCCCCCCCCCCCCCn1cc[n+](CC(C)=O)c1	none (no result: SENP8 block-2, SENP6 block, SENP7 block) | PPC1 cytotox inactive
CC(=O)c1nn(-c2cccc(Br)c2)cc1C(=O)c1ccccc1	none | PPC1 cytotox inactive
CC(=O)N/N=c1\sc2ccccc2n1C	none
C/C(=N\NC(=O)c1cc2c(s1)CCC(C)C2)c1ccncc1 (configuration not stated)	none
CCOC1=C2[C@H](c3ccc(CC)cc3)N(S(=O)(=O)c3ccc(C)cc3)C[C@H]2C(C#N)(C#N)C(C#N)(C#N)C1	none (no result: PPC-1+TRAIL kill, SENP8 block-2, SENP6 block, SENP7 block)
O=c1c2ccccc2cnn1-c1nc2ccccc2[nH]1	PPC-1+TRAIL kill 94.0, TRAIL sens C8 94.3 (no result: SENP8 block-2, SENP6 block, SENP7 block) | PPC1 cytotox 93.8
CC(=O)c1c(C)[nH]c(C(=O)Nc2ccc(C)cn2)c1C	PPC-1+TRAIL kill 69.0, TRAIL sens C8 73.2 | PPC1 cytotox 66.5
CC(C)(C)C(=O)NC1CC2CCCC(C1)N2C(=O)Nc1ccccc1 (configuration not stated)	none (no result: PPC-1+TRAIL kill)
O=C(NC1CCCCC1)C(C1CC1)N1CCc2ccccc2C1 (configuration not stated)	none (no result: PPC-1+TRAIL kill, SENP8 block-2, SENP6 block, SENP7 block)
Cn1cc(/C=N/Nc2ccccc2)c2ccccc21	none
O=C(NC1CC2CCCC(C1)N2Cc1ccccc1)c1ccc([N+](=O)[O-])cc1 (configuration not stated)	none (no result: PPC-1+TRAIL kill)
Cc1nn(C)cc1/C=C/C(=O)c1cccs1	none | PPC1 cytotox inactive
CC(OC(=O)COc1ccccc1Cc1ccccc1)C(=O)N(C)c1ccccc1 (configuration not stated)	none (no result: PPC-1+TRAIL kill)
O=Cc1cn(-c2ccccc2)nc1-c1ccccc1	none (no result: PPC-1+TRAIL kill)
COc1ccc(C)cc1N=Nc1ccc(O)c2ncccc12	none (no result: SENP8 block-2, SENP6 block, SENP7 block)
Cc1cccc[n+]1CC(=O)/C=C1\N(C)c2ccccc2C1(C)C	none
O=C(CCN1CCN(CCO)CC1)Nc1ccc(F)c(F)c1	none | PPC1 cytotox inactive
CC(=O)c1nn(-c2ccc(Cl)cc2)cc1C(=O)c1ccccc1	none (no result: PPC-1+TRAIL kill)
Cc1ccc(NC2=C/C(=N\S(=O)(=O)c3cccs3)c3ccccc3C2=O)c(C)c1	PPC-1+TRAIL kill 52, TRAIL sens C8 96, SENP8 block-1 116, SENP8 block-2 92, SENP6 block 76, SENP7 block 81 | PPC1 cytotox 54
CCN(CC)S(=O)(=O)c1ccc(NC(=O)COC(=O)c2ccc(-n3nc(C)cc3C)cc2)cc1	none
Cc1cc(NC(=O)CCc2ccccc2)c([N+](=O)[O-])cc1C	none
